Outcome and Potency data for 20 compounds are collected here from PubChem BioAssay (NCATS).

For assay [1], the target named is Alpha-galactosidase A (Homo sapiens) (UniProt P06280). The assay can be described thus: Counterscreen for Glucocerebrosidase Inhibitors: qHTS Assay for Human alpha-Galactosidase at pH 4.5 (AID 992). To be noted: purified enzyme, fluorogenic substrate; series mostly up to 76.9 µM. In a few lines:
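Read-out is 4-methylumbelliferone fluorescence (365 nm excitation, 440 nm emission) after a pH 10 NaOH/glycine stop. Reactions held 2 nM enzyme and 80 uM substrate at pH 4.5 for 20 min at room temperature.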

The target in assay [2] is alpha-glucosidase (Oryza sativa, rice) (UniProt Q653V4). The assay can be described thus: Counterscreen for Glucocerebrosidase Inhibitors: qHTS Assay for Rice alpha-Glucosidase at pH 5.0 (AID 997). To be noted: rice alpha-glucosidase enzyme activity; series mostly up to 76.9 µM. In a few lines: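 Rice alpha-glucosidase (4 nM final) with 400 uM 4-methylumbelliferyl-alpha-D-glucopyranoside in citrate buffer pH 5.0, 20 min at room temperature, stopped at pH 10; fluorescence 365/440 nm, compounds 0.7 nM–77 uM, AC50 from Hill fits.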

Assay [3] in a line: Counterscreen for APE1 Inhibitors: Fluorescent Dye Displacement Validation Assay (AID 1707). Conditions: fluorescent dye displacement from DNA; series mostly up to 57.1 µM. In a few lines: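 ThO 250 nM + dsDNA 50 nM (THF abasic site, 5'-TAMRA), Tris-HCl pH7.5/50mM NaCl/2 mM MgCl2/0.01% Tween-20; compounds pin-transferred; ex 480/em 540 nm endpoint. Neutral = no compound; no-DNA ThO wells = negative control.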

In assay [4] the target is Endonuclease 4 (Escherichia coli (strain K12)) (UniProt P0A6C1). The assay can be described thus: Counterscreen for APE1 Inhibitors: qHTS Validation Assay for Inhibitors of Endonuclease IV (AID 1708). Conditions: E. coli endonuclease IV, DNA cleavage fluorescence; series mostly up to 57.1 µM. In a few lines:
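E. coli EndoIV at 2 nM final, preincubated 15 min at room temperature with compound, then 50 nM TAMRA/BHQ-2 THF abasic-site duplex added. Buffer: 50 mM Tris-HCl pH 7.5, 50 mM NaCl, 2 mM MgCl2, 1 mM DTT, 0.01% Tween-20. Kinetic fluorescence increase, third minus first read.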
In general terms: A counterscreen serves to expose hits that act by an unwanted route or on another target.

A short description of assay [5]: qHTS for differential inhibitors of proliferation of Plasmodium falciparum line 7G8 (AID 1815).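 Further: parasite growth measured after three days of incubation.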 Further: potency means the concentration at half of the fitted maximal effect. To be noted: Plasmodium falciparum 7G8 proliferation inhibition; series mostly up to 28.7 µM.
A short description of assay [6]: qHTS for differential inhibitors of proliferation of Plasmodium falciparum line GB4 (AID 1816).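 Further: parasite growth measured after 72 h incubation.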 Further: potency means the concentration at half of the fitted maximal effect. Conditions: Potency: Plasmodium falciparum GB4 proliferation inhibition; series mostly up to 28.7 µM.
Assay [7] is described as follows: qHTS for differential inhibitors of proliferation of Plasmodium falciparum line 3D7 (AID 1876). Further: potency means the concentration at half of the fitted maximal effect. To be noted: P. falciparum 3D7 proliferation inhibition; series mostly up to 28.7 µM. A general note: qHTS replaces the single test concentration by a dilution series.
The nature of assay [8]: qHTS for differential inhibitors of proliferation of Plasmodium falciparum line D10 (AID 1877).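 Further: parasites grown with compound for 72 h before DNA staining.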 Further: potency means the concentration at half of the fitted maximal effect. To be noted: series mostly up to 28.7 µM.
Assay [9] deals with DNA repair nuclease/redox regulator APEX1 (Homo sapiens) (UniProt P27695). The assay can be described thus: qHTS Validation Assay for Inhibitors of the Human Apurinic/apyrimidinic Endonuclease 1 (APE1) (AID 1705; further: potency means the concentration at half of the fitted maximal effect). To be noted: purified APE1 endonuclease activity, fluorescence, titration; series mostly up to 57.1 µM. In a few lines: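 Read-out: TAMRA fluorescence (525 nm ex, 598 nm em) from cleavage of a quenched THF abasic-site duplex, 50 nM final; activity taken as intensity change between third and first of three reads 60 s apart.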
Chain of DNA repair nuclease/redox regulator APEX1 (Homo sapiens) (P27695 whole entry, looked up): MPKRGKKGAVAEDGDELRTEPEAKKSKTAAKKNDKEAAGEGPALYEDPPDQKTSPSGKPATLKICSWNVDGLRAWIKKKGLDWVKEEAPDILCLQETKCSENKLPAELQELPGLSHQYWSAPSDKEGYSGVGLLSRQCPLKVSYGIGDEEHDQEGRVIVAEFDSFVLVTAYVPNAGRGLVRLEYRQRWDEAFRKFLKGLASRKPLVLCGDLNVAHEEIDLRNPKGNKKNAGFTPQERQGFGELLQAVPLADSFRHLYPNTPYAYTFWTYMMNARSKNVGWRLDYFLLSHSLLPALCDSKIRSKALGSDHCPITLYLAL

Results filed as inconclusive are left out. The source made the active and inactive calls. The call rests on the fitted dose curve; in most records, active means well fitted curve in the direction sought with a large enough effect; inconclusive means small, poorly fitted or top-dose-only effect, or another doubt; inactive means no such curve, though single readings can be large; an effect the other way counts as inactive or inconclusive. Residues, ends and D or L forms follow the SMILES beside them. *: point of attachment. Cbz = O=C(OCc1ccccc1)*

Chain of Alpha-galactosidase A (Homo sapiens) (P06280 whole entry, looked up): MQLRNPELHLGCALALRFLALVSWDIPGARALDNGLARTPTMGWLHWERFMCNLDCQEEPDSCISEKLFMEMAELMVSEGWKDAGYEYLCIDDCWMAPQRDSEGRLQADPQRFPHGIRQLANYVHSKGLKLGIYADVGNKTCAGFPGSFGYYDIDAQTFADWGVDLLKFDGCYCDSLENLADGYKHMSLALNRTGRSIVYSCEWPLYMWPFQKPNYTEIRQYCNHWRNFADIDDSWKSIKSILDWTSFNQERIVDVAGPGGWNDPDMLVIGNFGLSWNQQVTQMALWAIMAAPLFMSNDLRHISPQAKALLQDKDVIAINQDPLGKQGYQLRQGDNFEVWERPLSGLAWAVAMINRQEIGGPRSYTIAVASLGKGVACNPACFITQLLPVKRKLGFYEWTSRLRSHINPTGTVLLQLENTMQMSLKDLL

For `CC(C)(C)c1cc(/C=C(\C#N)C(N)=S)cc(C(C)(C)C)c1O`, the call in assay [1] and in [2] was inactive. The Potency result in assay [3] and in [4] was “inactive” throughout. The Potency in assay [5] is 7.94 µM (active); in assay [6], 7.94 µM (active); in [7] it was 4.47 µM (active); in [8] it was 8.91 µM (active).

As for `O=C1Nc2ccc(I)cc2/C1=C/c1cc(Br)c(O)c(Br)c1`, the call in [1] and in [2] was inactive. Also, the Potency result in assay [3] and in assay [4] was “inactive” each time. For the same compound, the Potency was 8.91 µM (active) in assay [5], 14.1 µM (active) in assay [6] and 14.1 µM (active) in [7].

As for `CCCCCCCC/C=C\CCCCCCCC(=O)NCCc1ccc(O)c(O)c1`, the outcome in [1] and in assay [2] was inactive. Moreover, in assay [9], the Potency entry was “inactive”. Further, the Potency is 7.08 µM (active) in assay [5], 11.2 µM (active) in assay [6] and 8.91 µM (active) in assay [7].

Regarding `S=C(S)N1CCCC1`, the result in assay [1] and in [2] was inactive. The Potency result in assay [9], in assay [3] and in assay [4] was “inactive” in each case.

As to `Cc1ccccc1/C=C/C1=NCCN1`, the Potency entry in assay [9] and in [3] was “inactive” each time. Moreover, the results for the Potency in assay [5] and in assay [6] were 8.91 µM (active) and 11.2 µM (active), respectively.

On to `c1ccc2c(c1)CC(N1CCN(c3cccc4c3OCCO4)CC1)C2`, for which the compound was classed as inactive in assay [1] and in [2]. Further, the Potency entry in [9], in assay [3] and in assay [8] was “inactive” throughout. For the same compound, in [7], the Potency was 12.6 µM (active).

`O=c1oc(Cl)c(Cl)c2ccccc12`: the outcome in assay [1] and in assay [2] was inactive. Moreover, the Potency result in assay [9], in [3], in assay [6], in assay [7] and in assay [8] was “inactive” in each case.

With `CCCC(=O)NCCc1c2n(c3ccc(OC)cc13)CCCc1ccccc1-2`, the call in [1] and in assay [2] was inactive. For the same compound, the Potency entry in assay [9] and in [3] was “inactive” each time. Besides, the Potency in [5] was 3.55 µM (active); in [6], 11.2 µM (active); in assay [8], 12.6 µM (active).

Consider `[N-]=[N+]=Nc1ccc(C(=O)CSC[C@H](NC(=O)CC[C@H](N)C(=O)O)C(=O)NCC(=O)O)cc1`, for which the Potency in [9] was 20 µM (active). The Potency entry in assay [3], in assay [5], in assay [7] and in assay [8] was “inactive” in each case.

Consider `CCCCCC[C@@H]([C@@H](C)O)n1cnc2c(N)ncnc21`, for which the Potency entry in assay [9], in assay [3], in assay [5], in assay [6] and in [8] was “inactive” throughout.

In the case of `O=C(N[C@@H](Cc1ccccc1)C(=O)CCl)OCc1ccccc1`, the call in assay [1] and in assay [2] was inactive. Also, the Potency result in assay [9] and in assay [3] was “inactive” in each case. Besides, the Potency is 8.91 µM (active) in assay [5], 10 µM (active) in [6] and 11.2 µM (active) in [7].

On to `COc1ccccc1N1CCN(CCCCN2C(=O)c3ccccc3C2=O)CC1`, for which the compound was called inactive in [1] and in [2]. Further, the Potency entry in assay [9], in assay [3], in assay [5] and in assay [8] was “inactive” in each case. In addition, the Potency in assay [7] is 12.6 µM (active).

For the compound `Nc1ncnc2c1c(-c1ccc(Oc3ccccc3)cc1)cn2C1CCCC1`, the compound was called inactive in assay [1] and in assay [2]. For the same compound, the Potency result in assay [9] and in assay [3] was “inactive” each time. Besides, the Potency in [5] is 4.47 µM (active); in assay [6], 2.51 µM (active); in assay [7], 10 µM (active); in assay [8] it was 12.6 µM (active).

With `O=C(O)Cc1c[nH]c2ccc(O)cc12`, the call in assay [1] and in assay [2] was inactive. Moreover, the Potency result in assay [9], in assay [3], in assay [5], in [6] and in assay [8] was “inactive” in each case.

In the case of `NC(=Nc1ccccc1)NC(=O)c1nc(Cl)c(N)nc1N`, the compound was classed as inactive in assay [1] and in assay [2]. For the same compound, the Potency result in assay [9] and in [3] was “inactive” in each case. Moreover, the Potency in assay [5] was 8.91 µM (active); in assay [6], 12.6 µM (active); in assay [7] it was 3.55 µM (active); in [8], 8.91 µM (active).

Regarding `CC(C)[C@H](NC(=O)OCc1ccccc1)C(=O)N[C@H](C=O)Cc1ccccc1` (Cbz-Val-Phe-aldehyde), the compound was classed as inactive in assay [1] and in assay [2]. Moreover, the Potency entry in [9], in assay [3] and in [4] was “inactive” in each case. In addition, the Potency in assay [5] was 7.08 µM (active); in assay [6], 4.47 µM (active); in assay [7] it was 2.82 µM (active); in [8], 8.91 µM (active).

With `NC1(C(=O)O)CCCCC1`, the compound was called inactive in assay [1] and in [2]. For the same compound, the Potency result in assay [9], in assay [3], in assay [5], in assay [6], in assay [7] and in assay [8] was “inactive” throughout.

Regarding `COC1(C2=NCCN2)COc2ccccc2O1` (stereo not drawn), the Potency result in [9], in assay [3], in assay [4], in [5], in assay [7] and in assay [8] was “inactive” throughout.

Turning to `Nc1ccc(-c2ccc3ccccc3n2)cc1`, the compound was classed as inactive in assay [1] and in assay [2]. Moreover, the Potency entry in [9], in [3] and in assay [8] was “inactive” throughout.

Regarding `Cn1ccnc1`, the outcome in assay [1] and in [2] was inactive. Further, the Potency entry in [9], in [3], in [5], in assay [6], in assay [7] and in [8] was “inactive” each time.
